Experimental data taken from PubChem BioAssay AID2796 (The Scripps Research Institute Molecular Screening Center, 2010).
Out of some 320,000 compounds screened, about 8,000 (2.5%) were called active. The list comes from a sample in which actives are over-represented; it also holds similar structures and randomly drawn compounds. Values without a mark were called inactive. Rule as the data show it: active = activation above about 47%; inactive = the rest.

target: Aryl hydrocarbon receptor (Homo sapiens) (UniProt P35869); experiment: AHR activators, primary screen, cell-based, luminescence, luciferase reporter, human (AID 2796); conditions: AHR-responsive luciferase reporter cells, at 5 µM, active compounds read high;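 also: 0% = vehicle wells and 100% = reference agonist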
Sequence (P35869 whole entry, looked up): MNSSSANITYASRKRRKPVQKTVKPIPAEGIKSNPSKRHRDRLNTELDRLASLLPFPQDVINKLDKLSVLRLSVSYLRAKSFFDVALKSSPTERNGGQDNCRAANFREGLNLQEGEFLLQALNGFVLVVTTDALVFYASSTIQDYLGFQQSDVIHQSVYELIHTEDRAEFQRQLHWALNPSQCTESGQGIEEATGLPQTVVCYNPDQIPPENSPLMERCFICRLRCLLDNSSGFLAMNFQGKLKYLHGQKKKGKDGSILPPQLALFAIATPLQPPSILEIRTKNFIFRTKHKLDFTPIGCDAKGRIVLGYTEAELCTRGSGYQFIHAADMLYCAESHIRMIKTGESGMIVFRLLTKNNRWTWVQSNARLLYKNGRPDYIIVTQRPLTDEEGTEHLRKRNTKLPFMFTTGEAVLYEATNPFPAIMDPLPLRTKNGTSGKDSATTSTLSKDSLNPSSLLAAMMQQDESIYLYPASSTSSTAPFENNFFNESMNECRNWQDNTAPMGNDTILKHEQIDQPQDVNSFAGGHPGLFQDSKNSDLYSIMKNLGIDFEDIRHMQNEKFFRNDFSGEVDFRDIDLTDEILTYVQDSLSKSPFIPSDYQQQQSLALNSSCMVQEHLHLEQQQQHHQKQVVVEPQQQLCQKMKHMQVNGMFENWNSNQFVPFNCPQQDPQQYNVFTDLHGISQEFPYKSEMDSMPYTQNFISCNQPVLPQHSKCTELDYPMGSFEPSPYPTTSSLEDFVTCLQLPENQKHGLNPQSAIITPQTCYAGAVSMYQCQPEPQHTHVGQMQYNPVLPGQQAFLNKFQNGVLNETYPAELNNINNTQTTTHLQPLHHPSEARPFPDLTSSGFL

Compound | activation
O=C(/C=C(O)/C=C/c1ccc(O)cc1)/C=C/c1ccc(O)cc1 | -0.31%
CCN1C(=O)/C(=C2\SC(N3CCCCC3)=NC2=O)c2ccccc21 | 22.2%
COc1ccc(Cl)cc1C(=O)Nc1ccc(N(C)C(C)=O)cc1 | 81.3% (active)
COc1ccccc1C(=O)Nc1ccccc1C(=O)Nc1ccccc1 | 18.5%
O=c1c(-c2ccc(Cl)cc2)[n+]([O-])c2ccccc2n1OCc1nc2ccccc2[nH]1 | 24.5%
CCC(C(=O)N1CCN(S(=O)(=O)c2sc(C(=O)O)c(C)c2C(=O)O)CC1)c1ccccc1 (stereo not given) | -0.9%
CCN(CC)CCN(C(=O)c1cc(Cl)sc1Cl)c1nc2cc3c(cc2s1)OCO3 | 72.1% (active)
O=C(CCc1ccc(S(=O)(=O)N2CCOCC2)cc1)OCC(=O)c1ccc(Br)cc1 | 2.27%
CCNC(=S)N1CCC(c2nc3cc(C)c(C)cc3[nH]2)CC1 | 84.9% (active)
CCC(C(=O)OC)n1cnc2c(oc3ccccc32)c1=O (stereo not given) | 2.16%
O=C(NCc1ccco1)c1nc2ncccn2n1 | -0.33%
c1ccc2c(c1)CCc1snnc1-2 | 2.81%
CCc1ccc(CNC(=O)C2CCN(c3nnc(C)c4c(C)n(-c5ccc(C)cc5)nc34)CC2)cc1 | 1.85%
CCOc1cc(-c2cc(-c3ccc(NC(C)=O)cc3)nc(N)c2C#N)ccc1O | 8.37%
COc1cccc(-c2nn(C)c3sc(C(=O)N4CCN(c5ccccc5)CC4)cc23)c1 | 9.25%
O=C(CCCN1CCc2[nH]c3ccc(F)cc3c2C1)c1ccc(F)cc1 | 2.64%
S=c1[nH]nc(COc2ccccc2)n1-c1ccccc1 | -2.15%
COc1cccc(-c2cc(C(=O)N3CCN(c4ccccc4OC)CC3)no2)c1 | 2.67%
CN(Cc1ccccc1)C(=O)COC(=O)/C=C/c1ccc2c(c1)OCO2 | 2.59%
O=[N+]([O-])c1ccc(F)cc1Oc1nc(-c2cccnc2)nc2ccccc12 | 62.5% (active)

Compound | activation
CC(NC(=O)CN1CCN(Cc2ccc(Cl)cc2)C1=O)c1ccc2c(c1)OCCO2 (stereo not given) | 0.39%
CC(C(=O)N=Nc1c(O)n(C)c2ccc(Br)cc12)n1cnc2ccccc2c1=O (stereo not given) | 80% (active)
Cc1ccc(NC(=O)c2sc3nc(N)c(C#N)cc3c2N)cc1 | 115% (active)
Cc1ccc(-c2nc(-c3ccncc3)no2)c(C)c1 | 3.29%
CN(C)Cc1c(C#N)c2ccccc2n1C | 1.2%
CC(C)CNC(=O)C(=O)NCc1ccccc1 | -0.83%
Cc1nnc(NCCO)c2ccccc12 | -2.09%
CCCCn1nc(C(=O)Nc2ccc(S(=O)(=O)Nc3ncccn3)cc2)c2ccccc2c1=O | 2.56%
CN1CCC(CN)(N2CCN(c3ccccc3)CC2)CC1 | 2.54%
CCN(CC)S(=O)(=O)c1ccc(Cl)c(C(=O)NC(C)C(c2cccs2)N2CCCC2)c1 (stereo not given) | 1.85%
O=c1[nH]c2cccnc2n1-c1ccc([N+](=O)[O-])cc1 | 60.9% (active)
CCCOc1ccc(Cc2c(Cl)nc(SC)nc2NC)cc1 | 2.63%
CSc1ncnc2sc(C)c(C)c12 | 1.25%
O=C(Nc1cc(S(=O)(=O)Nc2ccc(Cl)cc2)ccc1O)c1ccc(F)cc1F | 111% (active)
O=C(OCC(=O)N1CCCCC1)c1ccc(OC(F)(F)F)cc1 | 0.31%
CC1CCCCC1NCC(=O)Nc1ccccc1C(=O)Nc1ccccc1 (stereo not given) | -0.06%
C/C(=N\NC(=O)c1cccnc1)c1ccc(-n2ccnc2)cc1 | 94.3% (active)
CC1(C)CC(=O)C=C(NCCN2CCNCC2)C1 | 3.32%
Cn1c(/C(C#N)=C2/CCCCCN2)nc2ccccc21 | 67.6% (active)
COCCCn1c(SCc2cccc(OC)c2)nc2cc(OC)c(OC)cc2c1=N | 11.1%

Compound | activation
CCC(=O)c1ccc(OCC(=O)OCC(=O)N2CCc3ccccc3C2)cc1 | -1.4%
CN(CC(=O)Nc1ccc(F)cc1)CC(=O)N1CCCCC1 | 3.11%
C=CCNc1nc(N)c(C(=C(C#N)C#N)c2ccccc2)s1 | 5.13%
O=C(Nc1ccc(C(=O)O)cc1)/C(=C\c1ccccc1)NC(=O)c1ccc(Br)cc1 | -2.04%
CC(C)CCNC(=O)C(C)N(C(=O)Cn1nnc(-c2ccc(F)cc2)n1)C1CCCC1 (stereo not given) | -2.15%
CCOc1ccc(C2=CC(c3ccccc3)n3ncnc3N2)cc1 (stereo not given) | -3.83%
CC(=O)Oc1ccc2c(=O)oc(-c3ccc([N+](=O)[O-])cc3)nc2c1 | 14.1%
Brc1ccc(Nc2c3c(nc4ncnn24)CCC3)cc1 | 104% (active)
N#CC1(C#N)C(C(=O)C23CC4CC(CC(C4)C2)C3)C12CCOCC2 (stereo not given) | -2.81%
Cc1ccc(-c2nn(-c3ccccc3)cc2C(=O)NCCCN2CCCC2=O)cc1 | 1.15%
CCn1c(CSc2nncn2-c2ccc(OC)cc2)nc2cc(S(=O)(=O)N(C)C)ccc21 | -0.25%
CC1(C)C(C=C(Cl)Cl)C1C(=O)NC(O)C(=O)c1ccccc1 (stereo not given) | -1.26%
COc1ccc(Cl)cc1C(=O)NNC(=S)NC(=O)/C=C/c1ccco1 | 4.8%
O=C(Cc1ccccc1)N/N=C/c1ccc(Cl)cc1Cl | 1.3%
COc1ccc(/C=N/NC(=O)c2ccc3c(c2)OCCO3)c(OC)c1 | 2.32%
CC(=O)Nc1ccc(S(=O)(=O)NCC2CCC(C(=O)NCCc3ccccc3)CC2)cc1 (stereo not given) | 0.11%
Cc1[nH]c2ccccc2c1/C=N/NC(=O)CNC(=O)c1ccc2c(c1)OCO2 | 18.3%
CC(=O)c1sc2nc(SCC(=O)N3CCCCC3)[nH]c(=O)c2c1C | 15.1%
CCc1cccc(C)c1NC(=O)COC(=O)CNC(=O)c1cccs1 | 2.33%
Cc1ccc(S(=O)(=O)N(C)CC(=O)NCC(c2ccc(F)cc2)N2CCOCC2)cc1 (stereo not given) | -0.69%
